What all share (assay): DAPPL (digital affinity profiling via proximity ligation, sequencing); 10 mM Tris-HCl pH 7.5, 50 mM NaCl, 1 mM DTT, 4% glycerol, room temperature, 30 min; GST-TFs on glutathione beads, 16-mer random dsDNA library, 0.1% formaldehyde crosslink after washing; high values mean tight binding
The target in assay [1] is T1, FLI1 (Homo sapiens, UniProt Q01543 1-452).
T1 sequence: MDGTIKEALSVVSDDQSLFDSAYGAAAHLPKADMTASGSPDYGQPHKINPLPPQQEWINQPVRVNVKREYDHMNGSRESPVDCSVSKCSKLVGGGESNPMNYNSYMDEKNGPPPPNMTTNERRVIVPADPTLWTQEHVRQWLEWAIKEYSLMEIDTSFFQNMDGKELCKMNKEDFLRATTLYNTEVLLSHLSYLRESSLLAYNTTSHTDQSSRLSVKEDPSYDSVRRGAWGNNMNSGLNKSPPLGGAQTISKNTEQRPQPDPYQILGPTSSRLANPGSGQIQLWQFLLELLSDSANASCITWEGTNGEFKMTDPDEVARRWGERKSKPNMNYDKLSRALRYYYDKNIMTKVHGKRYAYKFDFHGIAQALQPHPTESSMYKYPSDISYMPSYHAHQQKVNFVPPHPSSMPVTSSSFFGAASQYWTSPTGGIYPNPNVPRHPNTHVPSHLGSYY
Conditions: protein: recombinant; tags: N-terminal GST; dsDNA, one strand shown. In a few lines:
(§1)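 Beads coated with glutathione captured GST-fused human transcription factors that had been expressed in yeast, and the factors were then given DNA barcodes and pooled with a tag-only sample. The pools were incubated with 200 nmole of a random double-stranded 16-mer DNA library in Tris/NaCl/DTT/glycerol buffer for 30 min at room temperature, washed, crosslinked with 0.1% formaldehyde and proximity-ligated with BsaI/T4 ligase at 37 °C for 1 h. PCR amplification and Illumina NextSeq500 sequencing came last. Binding signal is each hexamer's read frequency for a factor divided by its frequency for the tag-only sample.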

The target in assay [2] is T2, ELK1 (Homo sapiens, UniProt P19419 1-428).
T2 sequence: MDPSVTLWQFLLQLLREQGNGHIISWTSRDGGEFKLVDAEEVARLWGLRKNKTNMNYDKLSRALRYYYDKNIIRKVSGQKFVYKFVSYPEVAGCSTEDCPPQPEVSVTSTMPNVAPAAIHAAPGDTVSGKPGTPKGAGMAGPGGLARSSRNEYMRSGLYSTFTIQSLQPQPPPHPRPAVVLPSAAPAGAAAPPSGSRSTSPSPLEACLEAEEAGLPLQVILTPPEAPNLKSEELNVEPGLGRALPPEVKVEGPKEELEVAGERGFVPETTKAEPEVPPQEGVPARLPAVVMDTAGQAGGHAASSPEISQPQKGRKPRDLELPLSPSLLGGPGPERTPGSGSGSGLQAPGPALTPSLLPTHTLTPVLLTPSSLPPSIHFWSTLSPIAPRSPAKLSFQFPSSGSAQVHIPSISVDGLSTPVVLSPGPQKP
Conditions: protein: recombinant; tags: N-terminal GST; dsDNA, one strand shown. In a few lines: as §1

The target in assay [3] is T3, GABPA (Homo sapiens, UniProt Q06546 1-454).
T3 sequence: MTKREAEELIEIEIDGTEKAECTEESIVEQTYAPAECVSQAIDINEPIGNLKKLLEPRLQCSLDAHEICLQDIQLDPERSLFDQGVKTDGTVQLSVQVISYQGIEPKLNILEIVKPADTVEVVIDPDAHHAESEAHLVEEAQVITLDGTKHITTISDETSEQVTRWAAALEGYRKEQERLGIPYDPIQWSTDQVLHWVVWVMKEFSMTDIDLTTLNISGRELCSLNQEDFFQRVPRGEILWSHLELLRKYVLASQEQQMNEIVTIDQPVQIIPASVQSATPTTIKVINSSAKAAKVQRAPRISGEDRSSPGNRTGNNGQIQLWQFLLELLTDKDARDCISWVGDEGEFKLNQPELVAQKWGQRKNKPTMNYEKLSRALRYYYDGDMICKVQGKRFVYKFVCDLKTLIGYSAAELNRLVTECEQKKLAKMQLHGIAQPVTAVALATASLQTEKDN
Conditions: protein: recombinant; tags: N-terminal GST; dsDNA, one strand shown. In outline:
as §1

Assay [4] has as its target T4, ERG (Homo sapiens, UniProt P11308 1-479).
T4 sequence: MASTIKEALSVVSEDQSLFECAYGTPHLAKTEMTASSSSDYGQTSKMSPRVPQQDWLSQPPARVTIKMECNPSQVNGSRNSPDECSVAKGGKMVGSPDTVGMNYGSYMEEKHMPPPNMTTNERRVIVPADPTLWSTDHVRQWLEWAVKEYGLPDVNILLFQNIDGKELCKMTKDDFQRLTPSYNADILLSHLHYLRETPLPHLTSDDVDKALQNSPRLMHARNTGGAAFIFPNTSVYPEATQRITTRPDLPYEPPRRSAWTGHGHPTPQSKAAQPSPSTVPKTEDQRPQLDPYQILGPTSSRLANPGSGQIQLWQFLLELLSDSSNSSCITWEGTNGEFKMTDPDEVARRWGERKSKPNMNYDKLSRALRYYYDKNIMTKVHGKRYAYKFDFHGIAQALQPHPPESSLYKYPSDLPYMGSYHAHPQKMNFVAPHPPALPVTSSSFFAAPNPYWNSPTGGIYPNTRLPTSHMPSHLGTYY
Conditions: protein: recombinant; tags: N-terminal GST; dsDNA, one strand shown. In a few lines: as §1

For assay [5], the target named is ELF1 (Homo sapiens, UniProt P32519 1-619). Conditions: protein: recombinant; tags: N-terminal GST; dsDNA, one strand shown. In outline: as §1
Assay [6] deals with T5, EHF (Homo sapiens, UniProt Q9NZC4 1-300).
T5 sequence: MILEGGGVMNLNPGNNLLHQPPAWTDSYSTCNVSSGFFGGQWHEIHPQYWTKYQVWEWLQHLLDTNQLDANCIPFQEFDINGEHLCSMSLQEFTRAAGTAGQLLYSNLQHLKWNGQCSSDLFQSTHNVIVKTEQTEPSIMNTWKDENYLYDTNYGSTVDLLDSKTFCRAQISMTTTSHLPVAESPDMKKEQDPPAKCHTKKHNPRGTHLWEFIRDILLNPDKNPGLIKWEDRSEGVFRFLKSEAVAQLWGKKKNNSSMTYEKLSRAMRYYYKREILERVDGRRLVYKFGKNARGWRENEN
Conditions: protein: recombinant; tags: N-terminal GST; dsDNA, one strand shown. In outline:
as §1

For assay [7], the target named is SPI1 (Homo sapiens, UniProt P17947 1-270). Conditions: protein: recombinant; tags: N-terminal GST; dsDNA, one strand shown. In a few lines:
as §1

For assay [8], the target named is SPIB (Homo sapiens, UniProt Q01892 1-262). Conditions: protein: recombinant; tags: N-terminal GST; dsDNA, one strand shown. In outline: as §1
Assay [9] addresses T6, ELK3 (Homo sapiens, UniProt P41970 1-407).
T6 sequence: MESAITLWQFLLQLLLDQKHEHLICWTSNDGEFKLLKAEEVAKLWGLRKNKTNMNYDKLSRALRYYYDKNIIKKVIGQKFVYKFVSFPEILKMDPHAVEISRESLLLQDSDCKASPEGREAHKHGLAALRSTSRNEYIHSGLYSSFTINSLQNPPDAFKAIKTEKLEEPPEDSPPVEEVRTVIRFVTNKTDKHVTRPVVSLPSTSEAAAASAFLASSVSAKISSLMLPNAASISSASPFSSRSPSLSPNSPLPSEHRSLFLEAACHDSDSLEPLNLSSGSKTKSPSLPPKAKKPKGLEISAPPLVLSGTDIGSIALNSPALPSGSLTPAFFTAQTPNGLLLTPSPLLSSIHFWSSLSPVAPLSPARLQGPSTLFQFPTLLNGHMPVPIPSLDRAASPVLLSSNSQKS
Conditions: protein: recombinant; tags: N-terminal GST; dsDNA, one strand shown. In outline:
as §1

In assay [10] the target is ETV5 (Homo sapiens, UniProt P41161 1-510). As to conditions: protein: recombinant; tags: N-terminal GST; dsDNA, one strand shown. In a few lines: as §1
Assay [11] concerns the target HSF1 (Homo sapiens, UniProt Q00613 1-529). Conditions: protein: recombinant; tags: N-terminal GST; chain copies: 3; dsDNA, one strand shown. In outline: as §1
For assay [12], the target named is T7, SPIC (Homo sapiens, UniProt Q8N5J4 1-248).
T7 sequence: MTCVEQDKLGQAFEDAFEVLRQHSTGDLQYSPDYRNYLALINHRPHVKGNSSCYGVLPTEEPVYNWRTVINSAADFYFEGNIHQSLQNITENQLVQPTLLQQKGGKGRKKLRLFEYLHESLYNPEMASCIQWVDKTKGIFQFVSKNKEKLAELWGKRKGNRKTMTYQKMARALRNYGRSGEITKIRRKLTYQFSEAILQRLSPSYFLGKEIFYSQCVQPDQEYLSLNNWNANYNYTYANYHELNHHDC
As to conditions: protein: recombinant; tags: N-terminal GST; dsDNA, one strand shown. In a few lines: as §1

Assay [13] has as its target ELF4 (Homo sapiens, UniProt Q99607 1-663). Conditions: protein: recombinant; tags: N-terminal GST; dsDNA, one strand shown. In a few lines: as §1
Assay [14] has as its target T8, ELK4 (Homo sapiens, UniProt P28324-2 1-405).
T8 sequence: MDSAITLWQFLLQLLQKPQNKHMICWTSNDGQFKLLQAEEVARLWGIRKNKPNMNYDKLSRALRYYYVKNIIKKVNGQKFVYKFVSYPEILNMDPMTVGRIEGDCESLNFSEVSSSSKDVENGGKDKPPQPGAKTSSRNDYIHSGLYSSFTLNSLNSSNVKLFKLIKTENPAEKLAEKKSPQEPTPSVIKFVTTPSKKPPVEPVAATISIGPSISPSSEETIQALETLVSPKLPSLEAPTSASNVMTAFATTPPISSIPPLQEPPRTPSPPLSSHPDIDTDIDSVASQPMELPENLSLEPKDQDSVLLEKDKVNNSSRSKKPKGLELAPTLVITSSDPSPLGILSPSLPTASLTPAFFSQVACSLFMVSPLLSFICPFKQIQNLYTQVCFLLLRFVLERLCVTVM
Conditions: protein: recombinant; tags: N-terminal GST; dsDNA, one strand shown. In a few lines:
as §1

The target of assay [15] is CRX (Homo sapiens, UniProt O43186 1-299). As to conditions: protein: recombinant; tags: N-terminal GST; dsDNA, one strand shown. In a few lines:
as §1

In assay [16] the target is ETV1 (Homo sapiens, UniProt P50549 1-477). Conditions: protein: recombinant; tags: N-terminal GST; dsDNA, one strand shown. In outline: as §1
ETV1, sequence (P50549 whole entry): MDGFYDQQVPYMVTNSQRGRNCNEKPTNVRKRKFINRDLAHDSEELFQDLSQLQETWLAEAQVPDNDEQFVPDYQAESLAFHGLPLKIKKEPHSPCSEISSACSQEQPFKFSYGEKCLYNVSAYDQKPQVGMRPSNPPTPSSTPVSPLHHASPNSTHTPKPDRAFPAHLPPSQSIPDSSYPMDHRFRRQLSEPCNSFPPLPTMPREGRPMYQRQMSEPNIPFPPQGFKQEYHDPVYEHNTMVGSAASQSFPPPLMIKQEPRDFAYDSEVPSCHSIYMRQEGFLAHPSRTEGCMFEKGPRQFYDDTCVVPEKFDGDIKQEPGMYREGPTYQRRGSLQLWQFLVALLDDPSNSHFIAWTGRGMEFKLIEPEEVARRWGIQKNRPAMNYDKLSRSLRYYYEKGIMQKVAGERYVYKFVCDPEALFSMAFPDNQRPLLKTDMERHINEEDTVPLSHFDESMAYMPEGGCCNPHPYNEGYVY

SPIB, sequence (Q01892 whole entry): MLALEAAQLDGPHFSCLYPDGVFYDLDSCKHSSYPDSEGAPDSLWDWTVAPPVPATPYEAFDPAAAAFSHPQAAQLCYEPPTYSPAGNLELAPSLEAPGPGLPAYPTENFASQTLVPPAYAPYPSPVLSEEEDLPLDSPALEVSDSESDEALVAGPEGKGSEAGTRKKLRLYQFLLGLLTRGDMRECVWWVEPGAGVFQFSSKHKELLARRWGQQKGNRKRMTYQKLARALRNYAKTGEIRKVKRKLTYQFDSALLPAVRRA
ELF1, sequence (P32519 whole entry): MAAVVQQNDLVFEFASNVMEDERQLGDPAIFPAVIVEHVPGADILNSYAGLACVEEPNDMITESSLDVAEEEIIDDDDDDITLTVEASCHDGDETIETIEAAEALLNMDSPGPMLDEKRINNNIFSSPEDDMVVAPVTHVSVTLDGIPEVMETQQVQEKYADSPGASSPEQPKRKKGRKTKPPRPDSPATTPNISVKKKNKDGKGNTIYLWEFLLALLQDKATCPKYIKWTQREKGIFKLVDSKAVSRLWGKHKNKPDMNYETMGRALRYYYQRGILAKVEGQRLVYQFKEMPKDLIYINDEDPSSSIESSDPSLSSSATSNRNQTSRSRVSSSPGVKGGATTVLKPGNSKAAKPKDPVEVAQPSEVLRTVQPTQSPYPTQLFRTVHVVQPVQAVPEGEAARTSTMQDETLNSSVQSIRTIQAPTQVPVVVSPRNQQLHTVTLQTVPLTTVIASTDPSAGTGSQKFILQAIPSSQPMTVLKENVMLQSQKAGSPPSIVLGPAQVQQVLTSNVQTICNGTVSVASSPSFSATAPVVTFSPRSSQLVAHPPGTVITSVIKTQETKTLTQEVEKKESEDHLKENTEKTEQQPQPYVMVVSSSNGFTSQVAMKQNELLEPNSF
ETV5, sequence (P41161 whole entry): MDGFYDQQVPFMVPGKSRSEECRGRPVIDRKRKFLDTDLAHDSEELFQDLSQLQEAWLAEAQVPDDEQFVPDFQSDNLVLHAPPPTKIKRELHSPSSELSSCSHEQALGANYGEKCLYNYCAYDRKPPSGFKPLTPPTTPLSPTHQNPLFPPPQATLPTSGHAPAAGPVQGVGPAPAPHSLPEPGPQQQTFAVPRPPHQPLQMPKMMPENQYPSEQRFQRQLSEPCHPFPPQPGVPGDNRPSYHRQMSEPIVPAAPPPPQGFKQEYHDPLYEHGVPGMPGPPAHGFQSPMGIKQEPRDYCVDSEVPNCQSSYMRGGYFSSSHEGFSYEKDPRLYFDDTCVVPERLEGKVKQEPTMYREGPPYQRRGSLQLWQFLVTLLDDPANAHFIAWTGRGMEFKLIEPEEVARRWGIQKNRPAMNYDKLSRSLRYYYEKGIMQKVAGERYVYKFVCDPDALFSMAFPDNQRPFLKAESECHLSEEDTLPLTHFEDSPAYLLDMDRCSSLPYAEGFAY
HSF1, sequence (Q00613 whole entry): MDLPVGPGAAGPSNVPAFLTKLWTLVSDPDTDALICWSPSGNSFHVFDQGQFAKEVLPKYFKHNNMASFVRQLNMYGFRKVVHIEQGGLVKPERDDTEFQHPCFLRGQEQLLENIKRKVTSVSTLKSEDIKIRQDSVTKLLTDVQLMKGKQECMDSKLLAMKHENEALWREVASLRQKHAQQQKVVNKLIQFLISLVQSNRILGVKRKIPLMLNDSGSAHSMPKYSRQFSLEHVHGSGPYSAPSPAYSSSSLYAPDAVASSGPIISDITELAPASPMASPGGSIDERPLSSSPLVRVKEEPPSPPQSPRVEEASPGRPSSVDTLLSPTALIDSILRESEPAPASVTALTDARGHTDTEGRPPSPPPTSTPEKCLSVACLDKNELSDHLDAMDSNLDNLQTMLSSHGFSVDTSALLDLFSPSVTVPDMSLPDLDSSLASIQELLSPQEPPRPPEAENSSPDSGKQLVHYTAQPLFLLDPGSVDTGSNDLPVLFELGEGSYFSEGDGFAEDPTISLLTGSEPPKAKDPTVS
CRX, sequence (O43186 whole entry): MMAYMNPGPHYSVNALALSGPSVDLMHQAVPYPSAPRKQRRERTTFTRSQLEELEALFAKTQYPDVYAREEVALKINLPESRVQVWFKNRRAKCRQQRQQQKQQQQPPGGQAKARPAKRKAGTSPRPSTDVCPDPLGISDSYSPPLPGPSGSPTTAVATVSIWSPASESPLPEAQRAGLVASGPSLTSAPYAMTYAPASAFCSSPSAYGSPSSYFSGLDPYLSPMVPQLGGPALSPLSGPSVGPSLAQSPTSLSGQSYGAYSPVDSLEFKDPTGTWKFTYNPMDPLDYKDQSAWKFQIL
ELF4, sequence (Q99607 whole entry): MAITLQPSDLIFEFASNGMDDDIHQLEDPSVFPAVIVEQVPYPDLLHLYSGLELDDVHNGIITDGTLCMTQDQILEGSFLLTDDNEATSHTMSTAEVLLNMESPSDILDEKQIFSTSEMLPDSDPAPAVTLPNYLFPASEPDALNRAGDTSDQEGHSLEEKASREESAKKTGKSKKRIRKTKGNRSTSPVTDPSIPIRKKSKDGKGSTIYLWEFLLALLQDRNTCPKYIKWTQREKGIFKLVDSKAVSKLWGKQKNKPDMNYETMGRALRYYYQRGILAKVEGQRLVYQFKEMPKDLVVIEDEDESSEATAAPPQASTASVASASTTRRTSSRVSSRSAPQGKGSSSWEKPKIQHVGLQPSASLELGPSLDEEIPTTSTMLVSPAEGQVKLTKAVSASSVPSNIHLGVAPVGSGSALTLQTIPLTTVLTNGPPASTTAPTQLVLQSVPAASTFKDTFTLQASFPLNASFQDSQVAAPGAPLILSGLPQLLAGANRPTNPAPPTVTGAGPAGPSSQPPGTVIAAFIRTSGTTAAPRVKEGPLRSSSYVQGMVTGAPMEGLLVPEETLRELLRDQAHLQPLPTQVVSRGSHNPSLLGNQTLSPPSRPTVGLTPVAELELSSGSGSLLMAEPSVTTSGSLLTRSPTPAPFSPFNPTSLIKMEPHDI

With GATAAT, the binding signal in assay [1] was 1.04 fold enrichment (6-mer frequency, TF over GST control); in assay [2], 1.05 fold enrichment (6-mer frequency, TF over GST control); in [3], 1.13 fold enrichment (6-mer frequency, TF over GST control); in assay [4], 1.03 fold enrichment (6-mer frequency, TF over GST control); in assay [5], 1.02 fold enrichment (6-mer frequency, TF over GST control); in assay [6] it was 1.09 fold enrichment (6-mer frequency, TF over GST control). In addition, the binding signal in assay [7] is 1.09 fold enrichment (6-mer frequency, TF over GST control); in assay [8], 1.12 fold enrichment (6-mer frequency, TF over GST control); in assay [9] it was 1.12 fold enrichment (6-mer frequency, TF over GST control); in assay [10] it was 1.05 fold enrichment (6-mer frequency, TF over GST control); in assay [11], 1.98 fold enrichment (6-mer frequency, TF over GST control); in [12], 1.27 fold enrichment (6-mer frequency, TF over GST control). Moreover, the binding signal in [13] is 1.1 fold enrichment (6-mer frequency, TF over GST control); in assay [14], 1.09 fold enrichment (6-mer frequency, TF over GST control); in assay [15] it was 2.88 fold enrichment (6-mer frequency, TF over GST control); in assay [16], 1.14 fold enrichment (6-mer frequency, TF over GST control).
